An excerpt weighted towards active compounds, which were near 4.3% of everything screened.
HIF-2a block: HIF-2a reporter inhibitors, primary screen, luminescence, 786-0 RCC cells | 786-0 RCC cells HIF-2a reporter, luciferase luminescence, overnight | inhibition, % at 18.8 µM | hit rate 0.72% among 360,000 | AID 624352, 2012;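 active = inhibition of the luminescence signal of 40% or more relative to plate controls, in a single-dose primary screen at 18.75 µM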
CF NFkB inh: inhibitors of PAF-induced NF-kB signaling, primary screen, cell-based, GFP fluorescence, uHTS. inhibition, % at 5 µM. KKLEB NF-kB-GFP reporter, GFP fluorescence overnight. AID 588850, 2011. hit rate 0.86% among 360,000;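 active = at least 50% inhibition at 5 µM, scaled per plate between neutral and stimulator controls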;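 also: PAF is a Pseudomonas aeruginosa culture filtrate used as stimulus; plate controls were PAF-stimulated DMSO wells for no effect and unstimulated DMSO wells for full effect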
MITF TRPM1 inh: inhibitors of MITF-dependent TRPM1 promoter reporter, primary screen, cell-based, SK-MEL-5, single point, luciferase; SK-MEL-5 TRPM1 promoter luciferase, 24 h; inhibition, % at 12.5 µM; hit rate 0.83% among 330,000; AID 488899, 2010;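 active = mean inhibition across replicates of 60% or more, whatever share of single replicates reaches that level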
CHOP inhibitor: inhibitors of CHOP promoter induction, primary screen, cell-based, unfolded protein response, luciferase reporter; inhibition, % at 10 µM; AID 2732, 2010; hit rate 3.8% among 220,000; CHO-K1 CHOP-promoter luciferase, tunicamycin-induced, 15-18 h;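 active = compounds that reduced the stress-induced luciferase reporter signal by more than about 70% of percent inhibition, limit read from the data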;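 also: 0% = tunicamycin plus vehicle and 100% = wells without tunicamycin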
Peg3 promoter: Peg3 promoter-driven luciferase inhibitors, primary screen, cell-based, HeLa, luciferase luminescence | HeLa PEG-Prom luciferase reporter, overnight | inhibition, % at 20 µM | hit rate 1.7% among 360,000 | AID 588405, 2011;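 active = inhibition of at least 50% at 20 µM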
KKLEB tox: cytotoxicity in KKLEB CF airway cells, primary screen, cytotoxicity control for CF NF-kB inhibitor project, cell-based, uHTS, fluorescence assay plates; activity change (cytotoxicity), % at 5 µM; hit rate 0.36% among 360,000; KKLEB CF airway cells viability, ATPlite luminescence, overnight; hits give low values; cells stimulated with P. aeruginosa culture filtrate;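 active = corrected activity change at or below -50% at 5 µM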
Starred values were filed as active, the others as inactive; nt = not tested or not shown.

SMILES	HIF-2a block	CF NFkB inh	MITF TRPM1 inh	CHOP inhibitor	Peg3 promoter	KKLEB tox
Cc1ccc(N=CC2=C(O)CC(c3ccccc3Cl)CC2=O)cc1 (stereo unspecified)	-18	5	nt	3	-5	-3
CCOC(=O)c1ccc(N=C2SC(C(=O)NC)CC(=O)N2Cc2ccc(F)cc2)cc1 (stereo unspecified)	18	1	-3	28	24	8
CC(=C/c1ccco1)/C=N/NC(=O)c1nnn(-c2nonc2N)c1CN(C)C	0	6	-25	-8	8	5
CCOCCCNC(=O)C(NC(=O)Cc1cccs1)c1ccc(Cl)cc1 (stereo unspecified)	18	-14	-13	4	18	6
Fc1ccc(-[n+]2nc(Nc3ccccc3)sc2-c2c(Cl)cccc2Cl)cc1	-3	32	8	nt	59*	-2
Cc1ccsc1-c1nc(-c2ccccc2)c(-c2ccccc2)[nH]1	5	-6	-9	82*	11	-7
CCN1CCN(c2ccc(S(=O)(=O)N3CCCCC3)cc2NC(=O)/C=C/c2cccc(OC)c2OC)CC1	15	5	78*	nt	68*	11
CCc1ccc2[nH]c(=O)c(CN(Cc3ccccc3OC)C(=O)Nc3ccccc3OC)cc2c1	10	7	-2	71*	30	34
NCc1csc(NC(=O)Nc2cccc(C(F)(F)F)c2)n1	6	31	nt	nt	-2	-2
NC(=O)CC(NC(=O)Cc1cccc2ccccc12)c1ccc(NCC2CC2)c([N+](=O)[O-])c1 (stereo unspecified)	-2	-19	2	12	6	-10
COc1ccccc1NC(=O)c1ccc(-c2ccccc2F)o1	-357	-16	-24	63	-190	10
O=C(/C=C/c1ccco1)Nc1ccc(-c2nc3ccccc3[nH]2)cc1	-17	-1	9	96*	2	-8
COC(=O)c1cc2nc(-c3ccc(OC)cc3)cc(C(F)(F)F)n2n1	7	-8	4	70*	6	2
Cc1ccc(N/N=C(\C#N)C(N)=S)cc1C	-80	67*	2	7	-8	0
COc1cccc(-c2cc(NC(C)=O)c3ncc(-c4ccc(OC)c(OC)c4)n3c2)c1	-34	-14	nt	nt	-3	-13
CC(C)OC(=O)c1cc2c(ccn2C)n1CC(=O)N(Cc1ccccc1)c1ccc(F)cc1	-2	-18	17	71*	21	7
CC(=O)c1c(C)[nH]c(C(=O)Nc2nc(-c3ccc(-c4ccccc4)cc3)cs2)c1C	-73	78*	-5	34	103*	-27
O=C(NC1CCCCC1)C(=S)N1CCCC1	23	3	-2	11	20	1
O=C(CSc1nnc(-c2c[nH]c3ccccc23)o1)N(Cc1ccccc1)c1ccc(F)cc1	-76	-4	-3	71*	3	20
CCCNC(=O)c1cn(CC)c2cc(N3CCN(C(=O)c4ccco4)CC3)c(F)cc2c1=O	10	-21	0	nt	19	26
Cc1ccc(OCCn2c(=S)[nH]c3ccccc32)c(C(C)C)c1	21	0	17	nt	19	-1
O=C(O)c1sccc1Oc1ccc(NS(=O)(=O)c2ccccc2)cc1	16	-18	-1	nt	-3	-5
CCCCC[n+]1ccn(C2=C([O-])c3ccccc3C(=O)/C2=N\S(=O)(=O)c2ccccc2)c1	7	1	94*	-29	20	0
Cc1nn(CCC(=O)O)c2nc(-c3cccnc3)cc(C(F)(F)F)c12	16	-10	11	18	8	-10
CC(=O)c1ccc(NC(=O)Nc2ccc(Cl)cc2)cc1	-241	-14	-125	78*	-262	24
CCc1c(C)c(C#N)c2nc3ccccc3n2c1-n1nc(C)cc1C	19	2	-6	-4	12	5

Bioassay records: PubChem BioAssay, several laboratories
